Assay results reported in PubChem BioAssay (NCI).
Compounds without any hit were thinned out: in the full panel of roughly 83,000, 20% have a hit.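 A percent growth of 40 corresponds to 60% growth inhibition; 0 means no net growth; -100 means all cells died. Active threshold: below 10.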 The source made the active and inactive calls.

Experiments:
Experiment in all cases: NCI-60 one-dose screen, 48 h (100 = growth as untreated, 0 = no growth, -100 = all killed)
Conditions in all cases: 10 µM unless noted
[1] = tested on: DU-145 prostate
[2] = tested on: K-562 leukemia
[3] = tested on: MALME-3M melanoma
[4] = tested on: MDA-MB-231 breast
[5] = tested on: RXF 393 renal
[6] = tested on: SF-268 CNS
[7] = tested on: SF-295 CNS
[8] = tested on: SF-539 CNS
[9] = tested on: UACC-257 melanoma
[10] = tested on: M14 melanoma

Measured: growth

CO[C@@]12C=C[C@@]34CCC(=O)N3c3ccccc3[C@@H](O1)C4C2
inactive: [1] 111% | [2] 97.5% | [3] 98% | [4] 100% | [5] 107% | [6] 98.4% | [7] 109% | [8] 102% | [9] 101% | [10] 99.5%

CCOCc1nc2ccccc2c(=O)[nH]1
inactive: [1] 107% | [2] 119% | [3] 89.6% | [4] 103% | [5] 117% | [6] 101% | [7] 99.6% | [8] 102% | [9] 108% | [10] 96.2%

C=C1C(=O)O[C@H]2[C@H]1CC/C(COC(=O)CCCCCCCCC(=O)OC/C1=C/CC[C@@]3(C)O[C@H]3[C@H]3OC(=O)C(=C)[C@@H]3CC1)=C\CC[C@@]1(C)O[C@@H]21
inactive: [6] 20.7% | [7] 87.4% | [9] 24.6%
active: [1] 6.71% | [2] 1.49% | [3] -18.4% | [4] -41.2% | [5] -86.6% | [8] -36.6% | [10] -44.7%

C[C@H]1[C@H](C)CC[C@]2(C(=O)OCCOCCOCC[P+](c3ccccc3)(c3ccccc3)c3ccccc3)CC[C@]3(C)C(=CC[C@@H]4[C@@]5(C)CC[C@H](OC(=O)C(Cl)Cl)C(C)(C)[C@@H]5CC[C@]43C)[C@H]12
active: [2] 0.14% | [3] -78.5% | [4] -0.496% | [5] -29.5% | [7] -34.8% | [8] 9.4% | [9] -13.6% | [10] 8.99%
inactive: [1] 26% | [6] 25.9%

Cc1cccc(C)c1NC(=O)CN(CC(C)C)CC(O)COc1ccccc1 (stereo not given)
inactive: [1] 111% | [2] 96% | [3] 103% | [4] 93.5% | [5] 103% | [6] 102% | [7] 88% | [8] 97.6% | [9] 110% | [10] 87.8%

COc1ccc(N(C)c2nc(Cl)nc3ccn(C)c23)cc1
active: [1] 2.61% | [2] 7.28% | [4] 0.175% | [8] -32% | [10] -0.998%
inactive: [3] 84.8% | [5] 48.3% | [6] 24.3% | [7] 15.5% | [9] 49.6%

O=C1Nc2ccc(Br)cc2/C1=N\N=C/c1cn(Cc2ccccc2)c2ccccc12
inactive: [1] 95.7% | [2] 67.4% | [3] 115% | [4] 93.3% | [5] 58.4% | [6] 95% | [7] 95.9% | [8] 99.4% | [9] 109% | [10] 106%

C=C1C(=O)O[C@H]2[C@H]1CC/C(COC(=O)NCc1nc3ccccc3[nH]1)=C\CC[C@@]1(C)O[C@@H]21
inactive: [1] 80.1% | [2] 24.7% | [3] 86.8% | [4] 90.8% | [5] 67.2% | [6] 105% | [7] 106% | [8] 77.9% | [9] 94.9% | [10] 77.5%

C=C1C(=O)O[C@H]2[C@H]1CC/C(COC(=O)c1cccnc1N)=C\CC[C@@]1(C)O[C@@H]21
inactive: [1] 14% | [2] 10.1% | [6] 23.9% | [7] 34.5% | [8] 12.6% | [9] 57.8% | [10] 10.2%
active: [3] -3.98% | [4] -9.35% | [5] -2.17%

O=C1NN(c2ccccc2)C(c2ccc3c(c2)OCO3)N2CCC[C@@H]12 (stereo not given in full)
inactive: [1] 101% | [2] 93.8% | [3] 94.9% | [4] 105% | [5] 117% | [6] 94% | [7] 103% | [8] 111% | [9] 99.2% | [10] 96.6%

COc1ccc(-c2nnc(N3CCN(C(=O)CN4CCN(c5ccc(OC)cc5)CC4)CC3)nc2-c2ccc(OC)cc2)cc1
active: [1] -16.3% | [2] -56.7% | [3] -72.7% | [4] 8.6% | [5] -34.8% | [6] -32.4% | [7] -60.6% | [9] -8.52% | [10] -17.3%
inactive: [8] 32%

CC[C@]12C=CCN3CC[C@@]4(c5ccc(OC)cc5N(C)[C@H]4[C@@](O)(C(=O)OC)[C@@H]1OC(=O)CCC(=O)O[C@H]1CC[C@H]4[C@@H]5CC[C@H]6CC(=O)CC[C@]6(C)[C@H]5CC[C@]14C)[C@@H]32
active: [2] 8.73% | [7] 7.7%
inactive: [1] 43.7% | [3] 42.5% | [4] 34.6% | [5] 25.9% | [6] 46.2% | [8] 47.3% | [9] 26.9% | [10] 26%

COc1ccc2nc(-c3ccc(Cl)cc3)cc(-c3nnc(SC/C(=N/O)c4ccccc4)o3)c2c1
inactive: [1] 29.7% | [2] 20.1% | [3] 25.5% | [4] 49.6% | [6] 55.3% | [7] 36.3% | [8] 43.5% | [9] 60.1% | [10] 25.2%
active: [5] 5.44%
